# Assay outcomes as filed in PubChem BioAssay.
# Most compounds without a hit are left out; they make up all but 12% or so of the library.
# Cl transport mod: modulators of human KCC2 chloride dependent transport; Q9H2X9; KCC2 cells, thallium flux FluoZin-2 fluorescence; B-score of Tl+ flux slope (higher = more flux/activation; lower = inhibition) at 10 µM; 2.2% of 190,000 active; AID 1456;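 active means thallium flux slope and its plate-corrected score both differing from the plate sample mean at a set confidence after two filtering rounds, in either direction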;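 further: slope of fluorescence scaled to starting intensity during 10 to 20 s after thallium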
# m-calpain inh: inhibitors of pig calpain II; purified calpain II, fluorogenic peptide substrate, 30 min; inhibition, % at 16 µM; 0.37% of 220,000 active;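 active means inhibition above about 50%, limit read from the data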
# WT yeast gro inh: growth inhibition of WT yeast, mitochondrial fusion screen. mitochondrial fusion phenotypic screen, WT strain. inhibition, % at 10 µM. 2.1% of 190,000 active; in the data active means inhibition above about 58%; tested in S. cerevisiae
# ROMK primary: modulators of human ROMK potassium channel; P48048; Tet-inducible ROMK, thallium flux fluorescence; actives lie on both sides; B-score at 10 µM; 2% of 130,000 active; AID 1918;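 active means signal ratio slope over the read window, or its plate-corrected B-score, at least 3 SD from the plate mean, either direction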;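 further: B-score of the F/F0 ratio slope over 7 to 12 s after thallium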
# Target sequence (P48048 whole entry, looked up): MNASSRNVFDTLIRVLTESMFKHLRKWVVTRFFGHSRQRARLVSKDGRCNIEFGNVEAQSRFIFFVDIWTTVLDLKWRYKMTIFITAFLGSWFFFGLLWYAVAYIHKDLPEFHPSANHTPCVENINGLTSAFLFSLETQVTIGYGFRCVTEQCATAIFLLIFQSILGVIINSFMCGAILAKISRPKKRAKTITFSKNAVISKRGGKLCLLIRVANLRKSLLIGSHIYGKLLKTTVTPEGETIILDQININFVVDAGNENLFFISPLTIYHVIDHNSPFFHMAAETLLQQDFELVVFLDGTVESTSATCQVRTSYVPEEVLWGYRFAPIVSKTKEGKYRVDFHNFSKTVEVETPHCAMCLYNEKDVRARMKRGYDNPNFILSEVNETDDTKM
# Lmaj promast: inhibitors of Leishmania major promastigote growth. Leishmania major promastigotes, resazurin fluorescence viability. inhibition, % at 10 µM. 9% of 200,000 active. AID 1063; in the data active means inhibition above about 50%;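 further: promastigotes grown with compound for 44 hours at 28 °C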
# Numbers without * were called inactive; i = inactive; . = not tested or not shown.
SMILES,Cl transport mod,m-calpain inh,WT yeast gro inh,ROMK primary,Lmaj promast
CN(C)C(=O)C(=O)c1c(-c2ccccc2)cc2ccccn12,.,53.6*,-4.3,.,-0.6
COc1ccc(NC(=O)Cn2nnc(-c3ccccc3N)n2)cc1OC,0.394,-12.0,9.1,.,7.2
CC1CCCN(S(=O)(=O)c2ccc(C(=O)Nc3nnc(-c4ccccc4Cl)o3)cc2)C1 (stereo not given),21.1*,-22.6,-5.4,.,100.3*
Cc1noc(/C=C/N(C)C)c1S(=O)(=O)N1CCc2ccccc21,-1.04,14.2,15.2,.,8.5
Cc1cccc(NC(=O)C(=O)NCc2ccc3c(c2)OCO3)c1C,0.83,-12.8,1.4,0.919,-4.5
Cc1sc2ncnc(SCc3ccc(C(=O)O)cc3)c2c1C,1.37,-7.6,1.4,-0.0906,-4.3
O=C(CSc1nnc(COc2ccccc2)o1)c1ccccc1,.,-9.6,-6.9,-1.13,-1.0
O=C(NCc1cccnc1)c1ccc(COc2ccc(Cl)cc2)cc1,-2.17,21.1,28.9,-0.256,2.7
CC(=O)Nc1ccc(S(=O)(=O)NC2=C(N3CCN(c4ccc(F)cc4)CC3)C(=O)c3ccccc3C2=O)cc1,-1.86,-129.8,20.7,0.172,60.8*
COc1cc(/C=C/C(=O)c2ccc(Cl)s2)cc(OC)c1O,-0.66,-22.0,14.3,.,100.1*
COc1ccc(NC(=O)NCCCN2CCC(Cc3ccccc3)CC2)cc1,0.0345,4.2,.,-1.13,.
CCCCCCCc1ccc(-c2ccc(O)cc2)nc1,0.707,11.3,73.5*,0.589,-1.1
O=C(CCN1C(=O)C2C3CCC(C3)C2C1=O)Nc1ccc([N+](=O)[O-])cc1 (stereo not given),0.682,9.3,-3.2,-0.114,3.2
c1ccc(OCCN2C3=NCCN3c3ccccc32)cc1,1.06,-6.3,10.0,-0.99,100.5*
COc1ccccc1N1CCN(CC(O)COCCOc2ccc(Br)cc2)CC1 (stereo not given),-0.0135,-5.3,12.4,.,-2.9
Cc1nnc(NC(=O)c2ccc(S(=O)(=O)N3CCOCC3)cc2)s1,0.0714,-9.4,.,.,.
S=c1[nH]nc(-c2cc(-c3ccccc3)n[nH]2)n1/N=C/c1cccc(Cl)c1,0.0594,-7.7,.,.,.
Cc1ccc(C)c(N(C(=O)Cc2cccs2)C(C(=O)NC2CCCC2)c2ccc(C)o2)c1 (stereo not given),.,53.4*,5.3,.,-2.4
CN(C)CC(O)COC(c1ccc(Cl)cc1)c1ccc(Cl)cc1 (stereo not given),0.0853,13.8,30.1,-1.85,99.3*
CCOC(=O)c1ccc(NC(=O)COc2ccccc2OC)cc1,-0.322,24.8,26.7,-0.63,3.2
CCCCN1C(=O)CC(C(=O)OCC)=C1C,1.33,20.1,.,.,.
O=C(COC(=O)c1cccc(S(=O)(=O)N2CCc3ccccc32)c1)NCc1ccco1,-0.238,3.2,-10.7,-0.288,-1.8
O=C(NCc1cccnc1)c1ccc([N+](=O)[O-])o1,0.0211,6.7,3.5,0.00993,93.5*
C=CCNC(=O)C1CCN(c2ccc(S(=O)(=O)N3CCOCC3)cc2[N+](=O)[O-])CC1,0.658,8.0,2.3,-0.127,1.0
Cc1cccc(CS(=O)(=O)Cc2ccc(C(=O)NCc3ccco3)o2)c1,.,-11.5,-19.3,0.0631,79.7*
SMILES,Cl transport mod,m-calpain inh,WT yeast gro inh,ROMK primary,Lmaj promast
Cc1ccc(OCc2nnc(SC(C)C(=O)O)n2Cc2ccccc2)cc1 (stereo not given),-0.00154,-8.8,-7.3,-0.5,-9.8
CCOc1nc(NCc2ccco2)nc(Nc2ccc(OC)cc2)n1,-0.694,4.4,5.7,0.0513,83.8*
CSc1cccc(CN2CCC(CO)(Cc3ccccc3)CC2)c1,-0.235,-8.1,1.8,-0.0749,88.5*
O=C(NNc1ccccc1)C(CCO)C(=O)NNc1ccccc1,-0.157,-3.3,26.9,-0.0538,75.5*
CC(C)(O)C#Cc1ccc(CN2CCN(Cc3ccccc3)C(CCO)C2)cc1 (stereo not given),.,2.2,15.8,0.751,7.6
CCO[C@H]1OC(C(=O)Nc2ccccc2)=C[C@@H](c2csc3ccccc23)[C@@H]1CCCO,-0.0859,16.0,71.6*,.,58.2*
COc1ccc(C)cc1S(=O)(=O)n1ccnc1C,1.07,10.6,18.1,1.02,-1.1
COC(=O)c1ccc(NC(=O)Cc2ccccc2)cc1,-0.00176,15.3,44.3,.,76.2*
c1coc(-c2nnc3n2C2(CCCC2)Cc2ccccc2-3)c1,0.606,24.4,-6.8,.,15.1
O=C(Nc1ccc(S(=O)(=O)N2CCCCC2)cc1)c1ccncc1,0.153,29.9,-19.6,.,7.3
CC1CN(CCCCOc2ccc(C(C)C)cc2)CC(C)O1 (stereo not given),.,-0.6,24.2,-1.18,91.2*
O=C(O)C1=C[C@H](c2ccc(F)cc2)C[C@H](OCc2ccc(CO)cc2)O1,0.135,-4.5,.,.,.
CCOCc1[nH]c(=S)[nH]c(=O)c1Cc1ccc(OCC)cc1,0.344,-36.9,-6.1,0.799,-5.7
O=C(C1=C[C@@H](C2CC2)C[C@@H](OCc2ccc(CO)cc2)O1)N1CCN(Cc2ccccc2)CC1,-2.21,-12.5,-13.3,.,-4.9
O=C(Nc1ccncc1)Nc1ccc(F)c(Cl)c1,.,6.3,23.9,-0.911,44.3
CSc1cccc(NC(=S)N2CCCN(Cc3ccccc3F)C2)c1,1.33,11.9,18.2,-0.502,75.8*
O=C(NC(=S)NCCN1CCOCC1)c1ccccc1Cl,0.821,-9.8,8.1,.,58.3*
O=C(Nc1ccc(N2CCCC2)c(Cl)c1)c1cccs1,-0.841,22.2,9.4,-0.503,6.4
CCC(C)C1C(C#N)=C(N)Oc2n[nH]c(C)c21 (stereo not given),-0.658,-46.0,-4.3,.,67.0*
C/C(=N\NC(=S)Nc1c(C)cccc1C)c1ccc(OC(F)F)cc1,-0.321,-3.2,4.1,0.938,-5.4
Cc1ccc(NC(=O)C2CC(=O)N(CCc3ccccc3)C2)c(C)c1 (stereo not given),-0.389,-27.7,5.7,-0.0666,-2.1
Cc1ccc(C)c(NC(=O)c2ccccc2NS(=O)(=O)c2cc([N+](=O)[O-])ccc2C)c1,-1.62,29.3,80.4*,.,62.5*
Cc1onc(-c2c(F)cccc2Cl)c1C(=O)Nc1nc2c(s1)CCCC2,2.08,-38.3,-0.1,0.0426,58.2*
CCc1nn(CC(=O)N2CCN(Cc3ccc4c(c3)OCO4)CC2)c(=O)c2cc3occc3n12,-0.175,8.7,8.9,.,2.5
COc1ccc(CCNC(=S)NCCc2c[nH]c3ccccc23)cc1,0.00965,11.3,-6.0,0.345,90.7*
COc1ccc2c(CC(=O)Nc3nccs3)coc2c1,-0.223,-40.1,-3.0,0.247,1.6
COCCNCCCOc1ccc(Cl)cc1Br,0.259,-13.2,20.1,-2.15,65.0*
COCCOC(=O)C1=C(C)NC(=O)N(C(C)=O)C1c1ccc(Cl)cc1 (stereo not given),1.04,-24.6,-11.4,1.3,88.1*
COc1ccc(-c2nnc(NC(=O)c3ccc(S(=O)(=O)N4CCc5ccccc5C4)cc3)o2)cc1,.,-127.7,-9.9,0.701,99.5*
